Assay results as given in PubChem BioAssay (NCI).
Compounds without any hit were thinned out: in the full panel of roughly 79,000, 15% have a hit. Values without a mark were called inactive. The source made the active and inactive calls. Rule as the data show it: active = growth inhibition above about 70%; inactive = the rest.

Tests used:
[1] = NCI Yeast Anticancer Drug Screen. Data for the rad50 strain (AID 155);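 also: 0% = growth of vehicle-only cultures of the same strain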; details: S. cerevisiae rad50 strain growth inhibition; at 50.0 µM; stronger effect = higher value
Method in brief: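 Yeast carrying a defined DNA repair defect were exposed to test compounds, and growth was compared with vehicle-treated controls to give percent inhibition.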

[2] = NCI Yeast Anticancer Drug Screen. Data for the mec2-1 strain (AID 157); details: S. cerevisiae mec2-1 strain, at 50.0 µM, stronger effect = higher value
Method in brief: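 Compounds were applied to mec2-1 yeast cells. Their growth was then compared with that of vehicle-treated cultures to give growth inhibition.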

[3] = NCI Yeast Anticancer Drug Screen. Data for the sgs1 mgt1 strain (AID 161);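 also: 0% = growth of cultures given vehicle only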; details: S. cerevisiae sgs1 mgt1 strain, at 50.0 µM, stronger effect = higher value
Method in brief: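 Percent growth inhibition was derived by comparing compound-exposed mutant yeast with vehicle-exposed cultures. The strain carries alterations in DNA damage repair.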

[4] = NCI Yeast Anticancer Drug Screen. Data for the cln2 rad14 strain (AID 165);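 also: 0% = growth equal to vehicle treated cultures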; details: S. cerevisiae cln2 rad14 strain, at 50.0 µM, stronger effect = higher value
Method in brief: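 Strain: cln2 rad14 yeast, altered in cell cycle control and DNA damage repair. Read-out: growth inhibition vs vehicle.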

[5] = NCI Yeast Anticancer Drug Screen. Data for the bub3 strain (AID 167); details: S. cerevisiae bub3 mutant strain, at 50.0 µM, stronger effect = higher value
Method in brief: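 Compounds were applied to a genetically altered yeast strain carrying a cell-cycle control defect. Growth inhibition was scored against vehicle-treated controls.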

[6] = NCI Yeast Anticancer Drug Screen. Data for the mlh1 rad18 strain (AID 175); details: S. cerevisiae mlh1 rad18 strain growth inhibition; at 50.0 µM; stronger effect = higher value
Method in brief: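 A repair-deficient yeast strain is exposed to test compound, and growth is scored relative to vehicle-treated controls.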

Compound | growth inhibition [1] | growth inhibition [2] | growth inhibition [3] | growth inhibition [4] | growth inhibition [5] | growth inhibition [6]
COC(=O)CCCC(Sc1ccccc1)C(=O)OC (stereo unspecified) | 3.7% | 0.6% | 15.7% | -7.4% | 7.85% | 6.75%
CC(NC(=O)CNP(=O)(c1ccccc1)c1ccccc1)C(=O)NC(Cc1ccccc1)C(=O)OCc1ccccc1 (stereo unspecified) | 9.8% | 4.3% | 20.1% | -4.5% | -9.55% | 30.1%
CCOC(=O)c1ccc(NC(=S)Nc2ccccc2S)cc1 | 16.4% | 16.4% | 22.9% | 9.35% | 10.1% | 11.9%
O=C(NC(=S)Nc1cc(C(F)(F)F)ccc1Cl)c1ccccc1F | -1.25% | -1.2% | 0.35% | -6.85% | -1.35% | 4.95%
CC(C)/C=C\C(=O)CC(C)C | -3.65% | 28.8% | 9.35% | 5.9% | 17.4% | 18.6%
Cc1ccc(C(=O)/C=C\c2ccc(Cl)c(Cl)c2)cc1 | -14.9% | -5.8% | 23.3% | -5.5% | 35.7% | 5.6%
Cn1ncc2c(NCCc3ccccc3)nc(Cl)nc21 | 19.8% | -18.3% | 5.15% | 11.2% | 8.1% | 30.2%
CC(=O)OC1CCC(C(C)C)CC1 (stereo unspecified) | 4.35% | -2.95% | -0.25% | -28.2% | 1.15% | -13.1%
CC(=O)/C(=C\c1ccc([N+](=O)[O-])cc1)C(=O)CCN(C)C | 5.25% | 28.1% | 34.9% | -5.3% | 13.4% | -41.2%
NNC(=O)Cc1c[nH]c2ccccc12 | 7.1% | 9.4% | 5.85% | -7.55% | 6% | 2.25%
NC1=NCCN1 | 31.9% | 11.3% | 3.5% | -1.85% | 16.8% | 24.3%
C=CCCCCCCCCC1OCC(CC)C(CCC)O1 (stereo unspecified) | 5.65% | 10.1% | -2.8% | 47.5% | 26.5% | 39.3%
CC(=O)CC(=O)NC(C)(C)CC(C)(C)C | -16.4% | -41.9% | -31.8% | 10.8% | -34.8% | -9.55%
CC(=O)OCCn1c(Cc2ccc(C)cc2)nn(C(C)=O)c1=O | 16.6% | 5.5% | 11.8% | 3.4% | 5.9% | -0.95%
CCOC(=O)c1[nH]c2ccsc2c1C[N+]1(C)CCCCC1 | 38.1% | 5.8% | 36.9% | -3.7% | -0.85% | 16.3%
Cc1c(C(=O)C/C(=N\O)C(=O)Nc2cc(Cl)c(Cl)cc2Cl)[n+](=O)c2ccccc2n1[O-] | 21.8% | 14.3% | 22.1% | 14.7% | 21.4% | 32.4%
Nc1ccc(C(=O)O)cc1Cl | 0.85% | 0.75% | 2.9% | -35.5% | -6.3% | -22.2%
CCN(CC)c1ccc(/C=C(\C)c2nc3ccc(Cl)cc3[nH]2)cc1 | -5.35% | 6.6% | 4.5% | 7% | -5.95% | -4.75%
CN1CCCCC1=O | -0.15% | -2.6% | 6.15% | 8.65% | 8.65% | 9.8%
CC(=O)Nc1ccc(NC(=O)Nc2cccc(Cl)c2C)cc1 | 2.75% | -0.35% | 3.05% | 11.7% | 17.4% | 5.3%
CC(C)(C)c1ccn[nH]1.CC(C)(C)c1ccn[nH]1.[Cl-].[Cl-].[O]=[V][O-] | 0.9% | -12.4% | 9.65% | -29.2% | -21.8% | -12.8%

Compound | growth inhibition [1] | growth inhibition [2] | growth inhibition [3] | growth inhibition [4] | growth inhibition [5] | growth inhibition [6]
Clc1ccccc1C(N1CCCCC1)N1CCCCC1 | 27.9% | 13.2% | 19.4% | 13.5% | 28% | 28.1%
C/C(C#CC1=CCCCC1)=N\Nc1ccc([N+](=O)[O-])cc1[N+](=O)[O-] | -3.45% | -24.4% | -8.1% | -4.3% | -7.75% | 1.1%
CC1(C)Cc2cccc(OC(=O)NO)c2O1 | -0.65% | 24.4% | 0.45% | -37.8% | -3.1% | 9%
O=C(O)c1ccc2c(c1)CC1(C2)Cc2ccccc2C1=O (stereo unspecified) | -16.4% | -4.9% | -8.2% | -14.2% | 6.15% | -2.75%
O=C1CCC(N2C(=O)C3CCCCC3C2=O)C(=O)N1 (stereo unspecified) | -0.2% | 12.3% | 18.9% | 1.7% | 8.5% | -14.5%
O=[N+]([O-])c1ccc(SC2=NCCCN2C2CCCCC2)c(Cl)c1 | -0.1% | -13.9% | 12.8% | 13.8% | 12.6% | -9%
Cc1cc(OC(C)C)cc(C)c1C(=O)OCC(C)CN1CCCC1 (stereo unspecified) | 1.9% | -16.8% | 5.4% | -15.1% | -8.5% | -18.2%
C/C(=N/NC(N)=O)C(=O)O | -0.15% | 10.7% | 2.5% | -48.4% | -2.95% | 13.7%
CCCCN(CCCC)CC(O)c1cccc2c1cc(Cl)c1ccccc12 (stereo unspecified) | 99.2% (active) | 99.6% (active) | 99.5% (active) | 98.5% (active) | 98.5% (active) | 99.3% (active)
C/C(=N/Nc1ccc([N+](=O)[O-])cc1[N+](=O)[O-])C(CC(C(=O)Nc1ccccc1C)/C(C)=N\Nc1ccc([N+](=O)[O-])cc1[N+](=O)[O-])C(=O)Nc1ccccc1C (stereo unspecified) | 18.4% | 25.9% | 4.9% | 10.3% | 8.75% | 43.6%
Cc1cc(C)c(/C=C/c2c(C)cc(C)cc2C)c(C)c1 | 9.25% | -12.9% | 4.2% | -26.4% | -4.45% | -0.5%
CCc1ccccc1NC(=O)N1CCOCC1 | -8.45% | -27.9% | -1.55% | 3.05% | -4.15% | -7.15%
c1ccc(COC2NCCN2Cc2ccccc2)cc1 (stereo unspecified) | -29.6% | -20.5% | -10.7% | 6.8% | -55.5% | -7.85%
Cc1cc2[nH]c(=O)c(=O)[nH]c2cc1C | 0.35% | 4.05% | 7.15% | 17.7% | -0.95% | 2.55%
Cc1cc(C)c(/C=C\C(=O)c2ccccc2)c(C)c1 | 9.75% | -7.65% | -4.3% | -37.9% | 6.15% | -15.5%
O=C1c2ccccc2C(=O)C2C1C(c1ccccc1)N(c1ccccc1)C2c1ccccc1 (stereo unspecified) | -16.4% | -1.55% | -7.1% | 5.75% | 2.65% | -3.1%
COC1(OC)CC(CCl)OC1(OC)OC (stereo unspecified) | -2.45% | 0.25% | 12.7% | 1.55% | 3.15% | -4.5%
O=C1CCCCC1C(Nc1ccccc1)c1ccccc1 (stereo unspecified) | 2.95% | -6% | -10.7% | 15.8% | -2.6% | 17.1%
Cc1cccc(NC(=O)c2cccc(C(=O)Nc3cccc(C)c3C)c2)c1C | -12.4% | 0.6% | 17.6% | -15.9% | 5.2% | -21.9%
O=C(N/N=C/c1ccccc1)c1c(-c2cccnc2)cnc2ccccc12 | -12.8% | -9.3% | -10.6% | 10.9% | 12.3% | 14.3%
